KAT2A inh – qHTS Assay for Inhibitors of GCN5L2 | Histone acetyltransferase KAT2A (Homo sapiens), Q92830 | GCN5L2 HAT assay, ThioGlo1 CoA-SH fluorescence | Potency, µM (top dose mostly 58.9 µM), for the others: top-dose activity change, negative = inhibition, most hits filed as inhibitors | 0.21% of 390,000 active | AID 504327, 2011; note: % is set by controls: 0 for no effect and ±100 for the full control effect
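Fluorescence readout, Ex340nm/Em540nm: ThioGlo1 (50uM final) reacts with free CoA thiol released as 20nM GCN5L2 acetylates H3(1-25) peptide (75uM) using acetyl-CoA (70uM). Compound and enzyme sat 15 min beforehand; 20 min room-temperature reaction.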
POLK inh – qHTS for Inhibitors of Polymerase Kappa. purified Pol kappa, fluorescent DNA synthesis assay, 10 min. Potency, µM (series often up to 107 µM), for inactives: top-dose activity, negative = inhibition, most hits filed as inhibitors. 0.53% of 400,000 active; note: % is set by controls: 0 for no effect and ±100 for the full control effect
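Fluorescent qHTS in 1536-well format: enzyme (10 nM) and compound sat 15 min at room temperature before 50 nM substrate (final) was added. Signal taken at 0 and 10 min; no-enzyme buffer wells were negative controls.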
GLS inhibitor – qHTS for Inhibitors of Glutaminase (GLS); AID 624170, 2012; Glutaminase kidney isoform, mitochondrial (Homo sapiens), O94925; Potency, µM (series often up to 45.5 µM), inactives show at the highest dose activity change, negative = inhibition, hits mostly inhibitors; GLS enzymatic activity, qHTS titration; 0.21% of 410,000 active; note: % is set by controls: 0 for no effect and ±100 for the full control effect
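Assay buffer: 45 mM KH2PO4 pH 8.2, 0.02% Tween-20. hKGA acts on L-glutamine (1 mM solution added); product glutamate is reported by an oxidase/peroxidase Amplex Red coupling, with fluorescence taken at baseline and 30 min.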
POLB inh – qHTS Assay for Inhibitors of DNA Polymerase Beta | Pol beta primer extension/strand displacement, fluorescence kinetic | Potency, µM (series often up to 114 µM), inactives show at the top dose activity change, negative = inhibition, usual class: inhibitors | 1.3% of 340,000 active; note: % is set by controls: 0 for no effect and ±100 for the full control effect
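Pol beta (10 nM) and compounds were preincubated 15 min at room temperature, then 50 nM substrate (final) started primer extension/strand displacement. Reads were taken at 0 and 10 min; concentration-response data were fitted to a four-parameter Hill equation.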
Pol eta inh – qHTS for Inhibitors of Polymerase Eta | AID 588591, 2011 | Potency, µM (titrated, usually from 114 µM), for the others: at the top dose activity change, negative = inhibition, most hits filed as inhibitors | recombinant Pol eta, fluorescent DNA replication assay | 1.2% of 390,000 active | DNA polymerase eta (Homo sapiens), Q9Y253; note: % is set by controls: 0 for no effect and ±100 for the full control effect
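Pol eta (10 nM) was preincubated with compounds for 15 min at room temperature, after which fluorescent replication substrate (50 nM final) was added to start the reaction. Fluorescence was read kinetically at 0 and 10 min.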
POLI inh – qHTS for Inhibitors of Polymerase Iota; 1% of 390,000 active; Potency, µM (top dose mostly 115 µM), inactives show at the top dose activity, negative = inhibition, hits mostly inhibitors; Pol iota fluorescent replication assay, 10 min; DNA polymerase iota (Homo sapiens), Q9UNA4
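Fluorescent replication assay read twice, at 0 min and 10 min after adding 50 nM (final) substrate. Enzyme (10 nM) and compounds were first incubated 15 min at room temperature; enzyme-free buffer wells were negative controls.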
Numbers without * were called inactive; ? = inconclusive; . = no result shown; [ ] = dose if it differs, or a comment. In the library only some 2.4% were active in any assay of this set; here they are far more common. Calls come from the whole dose curve; as a rule, active = well fitted inhibition curve with a large enough effect; inconclusive = small, poorly fitted or top-dose-only effect, or another doubt; inactive = no such curve, though single readings can be large or run the other way. Potency is the fitted concentration of half-maximal effect.

SMILES | KAT2A inh | POLK inh | GLS inhibitor | POLB inh | Pol eta inh | POLI inh
CCc1cc[n+](CC(=O)c2ccc(F)cc2)cc1C(=O)O | . | 4% | . | . | . | 14%
COc1cc(-c2nnc(COC(=O)c3ccc([N+](=O)[O-])o3)o2)cc(OC)c1OC | . | . | 1% | . | 79µM* | .
O=S1(=O)CCO[C@H]2CCCC[C@@H]2N1Cc1ccccc1Br | . | -9% | . | . | . | 9%
Cc1cccc2c(C(O)c3cn(C)c4ccccc34)c[nH]c12 (stereo not given) | . | -12% | . | . | . | 33%
O=C(CSc1ccccc1)N1CCN(c2ccccn2)CC1 | -7% | -11% | 1% | 0% | -14% | -15%
O=C(O)C1C2C=CC(C2)C1C(=O)NCc1ccco1 (stereo not given) | -18% | ? | -11% | -2% | 50µM* | -9%
CCCCCCOc1ccc(CC(=O)O)cc1 | . | 2% | . | . | . | 31%
CCCN1CCN(c2cc3c(cc2F)c(=O)c(S(=O)(=O)c2ccc(CC)cc2)cn3CC)CC1 | -10% | 5% | 3% | -9% | -18% | 26%
CN(C)[C@H]1C(=O)C(C(=O)NCN2CCCC2)=C(O)[C@]2(O)C(=O)C3=C(O)c4c(O)cccc4[C@@](C)(O)[C@H]3C[C@@H]12 | ? | 4.7µM* | 5µM* | . | . | .
Cc1ccc(-c2c3c(=O)n(C)c(=O)n(C)c3c3cnc4ccccc4n23)cc1 | 19% | -16% | 5% | 13% | -17% | -27%
CCCCn1c(N)c(N(CC(C)C)C(=O)c2oc3ccc(Br)cc3c2C)c(=O)[nH]c1=O | -2% | -9% | -3% | . | 79µM* | ?
COc1ccc2nc(C)cc(SCC(=O)NNC(=O)COc3cccc4ccccc34)c2c1 | 23% | -22% | 5% | 13µM* | ? | ?
CC(C)CCN1C(=O)CC(NNC(=O)c2ccc(S(=O)(=O)N3CCCC3)cc2)C1=O (stereo not given) | 0% | -5% | -1% | 6% | -4% | 90%
COc1ccc(NC(=O)c2cc3c(=O)n(Cc4ccco4)ccc3nc2C)c(OC)c1 | -22% | -2% | 4% | 16% | 6% | -17%
COc1cc(/C=C2\C(=O)N(c3ccc(S(N)(=O)=O)cc3)N=C2C)ccc1OC(=O)c1ccco1 | -23% | 1% | -13% | ? | -13% | 2.5µM*
COc1cc(OC)c2c(c1)OC(c1ccccc1)CC2=O (stereo not given) | 9%[0.501 µM] | -9%[19.4 µM] | . | . | . | .
Cc1cccc(-c2nc3c(cnn3-c3ccccc3)c(=O)n2-c2cccc(Cl)c2)c1 | -1% | -27% | 1% | 2% | -7% | ?
O=C(CSc1nc2nc(-c3cccs3)cc(C(F)(F)F)c2c(=O)[nH]1)Nc1ccc(F)c(F)c1 | 0% | ? | 0% | 28µM* | 32µM* | ?
CN(C)c1ccc(CNC(=O)CCS(=O)(=O)c2ccc3c(c2)n(C)c(=O)c(=O)n3C)cc1 | -4% | 0% | 0% | 25µM* | -16% | 5%
O=C(Cc1cccc2ccccc12)NO | . | 3% | . | . | . | -1%
O=C(O)C(O)c1ccccc1 (stereo not given) | -1% | . | 5% | -1% | 2% | -30%
CCCCNC(=O)c1sc(=S)n2c1[nH]c(=O)c1ccc(C(=O)NCCc3ccc(OC)c(OC)c3)cc12 | -7% | ? | 1% | ? | 18µM* | 14µM*
O=C(NC1CCCCC1)N1CCCc2ccccc21 | -10% | -1% | 3% | 83% | -10% | 16%
CCOc1ccc(-c2nnc(SCC(=O)Oc3ccccc3)o2)cc1 | -4% | 0% | 5% | 0% | -11% | 11%
COc1ccc(C2=CC3=C(Br)C(=O)C(C)(OC(=O)c4ccc(Cl)nc4)C(=O)C3=CO2)cc1 (stereo not given) | -4% | ? | -29% | 50µM* | 22µM* | 10µM*
Cc1cccc(OCC(=O)OCc2cc(=O)n3nc(C4CC4)sc3n2)c1 | -2% | 30% | -8% | 19% | 1% | 38%

Compound activity (PubChem)
